The list is not random: actives were taken first. Their share in the collection is about 20%.
HCMV antiviral = human cytomegalovirus inhibition. activity change, negative = inhibition, % at 57.5 µM. actives 4.5% (n = 410,000). HFF cells, HCMV-luciferase reporter, 72 h; hits give low values; in the data active = activity change below about -60%; inconclusive = no clear call, values can overlap the other calls; inactive = above about -39%
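Luciferase read-out from HCMV-luciferase-infected HFFs (MOI 1 PFU/cell) 72 h post infection at 37C; compounds added after 16 h cell attachment; activity normalized between buffer-only basal and Salinomycin (10uM) inhibitor controls.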
Pf growth 48h = P. falciparum growth inhibition at 48 hours (one generation). P. falciparum luciferase growth in erythrocytes, 48 h. Potency, µM (highest dose often 28.7 µM), actives largely listed as inhibitors. actives 5.9% (n = 310,000)
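Luciferase-expressing parasites in RBCs, 2% Hct / 0.1% parasitemia final; RPMI 1640 + 0.5% Albumax; 37 C, 5% CO2, one generation; luminescence read-out, lower signal = inhibition.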
Pf growth 96h = P. falciparum growth inhibition at 96 hours; P. falciparum luciferase reporter growth, 96 h; Potency, µM (highest dose often 28.7 µM), hits mostly inhibitors; actives 6.9% (n = 320,000); AID 504834
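Compounds incubated with erythrocytes infected by luciferase-expressing P. falciparum (2% hematocrit, 0.05% parasitemia final) for 96 hours, 37 C in 5% CO2. Growth inhibition scored as decreased luciferase luminescence.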
Shiga inhibitor = blocks Shiga toxin action in Vero cells. AID 2315. actives 9.2% (n = 290,000). Vero cells, Shiga toxin protein synthesis inhibition reporter. inhibition, % at 38.7 µM; in the data active = inhibition mostly above about 28%, no sharp cut-off; inactive = mostly below about 43%
CHX counter = counter-screen hit for Shiga toxin inhibitors, cycloheximide. max response, %. AID 2314. actives 12% (n = 300,000). cell reporter, cycloheximide protein synthesis inhibition counterscreen; in the data active = max response mostly above about 13%, no sharp cut-off; inactive = mostly below about 14%; also: read at 38.3 µM for the half of the compounds with a filed dose
Hits are given with their value; – = inactive; ? = inconclusive; · = no result given; [ ] = dose if it differs, or a comment. Unless noted, calls follow the shape of the dose curve; as a rule, active = well fitted inhibition curve with a large enough effect; inconclusive = small, poorly fitted or top-dose-only effect, or another doubt; inactive = no such curve, though single readings can be large or run the other way.

SMILES	HCMV antiviral	Pf growth 48h	Pf growth 96h	Shiga inhibitor	CHX counter
CCOC(=O)c1nn(-c2ccccc2)c(=O)c2c(N)scc12	–	–	–	–	–
O=C(CCCn1c(=O)[nH]c2ccccc2c1=O)N1CCN(c2ccccc2)CC1	–	·	·	·	·
CCCC(=O)Nc1ccc2c(c1)nc1n2CCN(C2CCCCC2)C1	–	?	?	–	–
COC(=O)c1cccnc1-n1c(=O)c2cccnc2n(CC(=O)Nc2cccc(C(F)(F)F)c2)c1=O	–	·	·	·	·
COc1ccc(N2CCN(C(=O)CCCn3c(=O)c4cccn4c4cccnc43)CC2)cc1	–	12µM	–	–	–
CCSc1nc2ccccc2n1C(=O)/C=C/c1ccc(OC)c(OC)c1	-100	–	–	–	13
CCNc1ccc(Br)cc(C(=O)/C=C/c2ccc(Cl)cc2Cl)c1=O	-103.3	?	–	–	–
CCC(=O)N1CCC1(C)C(=O)NS(=O)(=O)c1cccc(C#N)c1 (centres undefined)	–	·	·	·	·
COc1cccc(CNC(=O)Cn2c(=O)oc3cc(S(=O)(=O)N4CCCCCC4)ccc32)c1	–	·	·	·	·
CCNC(=S)N(CCc1ccccc1C)Cc1cc2cc(OC)c(OC)cc2[nH]c1=O	–	?	?	–	–
CC(NC(=O)c1ccccc1OC(F)F)c1ccc(-n2ccnc2)cc1 (centres undefined)	–	?	12µM	–	–
CCOc1ccccc1N(C)C(=O)Cn1ncc2c([nH]c3ccc(C)cc32)c1=O	?	–	?	–	–
COc1ccc(CCNS(=O)(=O)c2ccc3c(c2)NC(=O)CCS3)cc1OC	–	?	?	–	–
CC(=O)OCCNC(=O)c1cc2ccccc2oc1=O	–	–	1.65µM	–	–
CC1=C(C)CC(C(=O)Nc2ccc3c(c2)OCO3)C(C(=O)O)C1 (centres undefined)	–	–	–[1.15 µM]	40.7	28.5
CCn1ncc(C2=NOC(C(=O)NCc3ccccc3)C2)c1C (centres undefined)	-60	–	?	–	–
O=C(NCCc1ccc(F)cc1)c1cc2ccccc2oc1=O	–	–	–	–	–
Cc1cccc(-c2nc(C#N)c(N3CCCCCC3)o2)c1	–	–	·	70	28
COc1cc([N+](=O)[O-])ccc1NC(=O)Nc1ccc2c(c1)OCCO2	–	–	–	–	–
CC(C)N(C(=O)CSc1nc2ccccc2n1Cc1ccccc1F)C(C)C	–	10µM	–	–	–
O=C1/C(=C/c2ccncc2)SC(=S)N1Nc1ccccc1	–	8.28µM	9.28µM	–	–
COc1ccc(NC(=O)CNC(=O)Cc2ccccc2)cc1	–	–	–	–	–
COC(=O)CCSCc1cn2cc(Cl)ccc2n1	–	–	–	–	16
O=c1c2ccccc2nc(SCc2cccc(F)c2)n1-c1cccc(S(=O)(=O)N2CCCC2)c1	–	?	6.57µM	–	–
CCOC(=O)c1cc(C)n(CCc2ccccc2)c1C	–	?	–	–	22
SMILES	HCMV antiviral	Pf growth 48h	Pf growth 96h	Shiga inhibitor	CHX counter
O=S(=O)(c1ccccc1)c1nc(-c2cccs2)oc1NCC1CCCO1 (centres undefined)	–	–	–[5.75 µM]	–	–
C=CC[C@]12CCc3ccccc3C1N(c1ccc(C(=O)OCC)cc1)C2=O (some centres undefined)	–	13µM	?	·	·
O=c1[nH]c2cc3c(cc2cc1C(c1nnnn1C1CCCC1)N1CCCc2ccccc21)OCCO3 (centres undefined)	–	–	–	–	–
CCN(CC)S(=O)(=O)c1cccc(C(=O)NCCc2ccccc2)c1	–	·	·	·	·
Cc1cccc(N2N=C(C(=O)Nc3ccc(Cl)c(S(=O)(=O)N4CCOCC4)c3)CCC2=O)c1	–	12µM	?	·	·
O=C(Nc1ccc(OC(F)F)c(Cl)c1)Nc1ccc2c(c1)OCO2	–	?	·	–	–
Cc1ccc(-n2c(=O)c3c(C)c(C(=O)N(C)C)sc3n(CC(=O)C(C)(C)C)c2=O)cc1C	–	·	·	·	·
CCC(=O)N/C(=N/c1nc(C)cc(C)n1)Nc1ccc(OC)cc1	?	–	15µM	–	–
CCOP(=O)(OCC)c1cccc(OP(=O)(c2cccc([N+](=O)[O-])c2)c2cccc([N+](=O)[O-])c2)c1	–	–	–	–	–
CCOC(=O)c1ccc(N2C(=O)c3[nH]nc(-c4ccccc4)c3C2c2cccs2)cc1 (centres undefined)	-98	·	·	·	·
N#Cc1ccccc1-c1csc(N2CCC(C(N)=O)CC2)n1	·	–	–	·	·
CN(Cc1ccccc1)C(=O)C1CCCN(Cc2cccc(Cl)c2)C1 (centres undefined)	–	–	–	–	–
Nc1ccn([C@@H]2O[C@H](C(=O)NCCCN3CCCC3=O)[C@@H](O)[C@H]2O)c(=O)n1	–	·	·	·	·
N#Cc1nc(-c2cccs2)oc1NCC1CCCO1 (centres undefined)	?	–	–	–	9.3
COC(=O)CN1C(=O)C(O)(CC(=O)c2ccc(Cl)cc2)c2ccccc21 (centres undefined)	–	–	–	–	–
Cc1ccccc1Cn1c(-c2cncs2)nc2ccccc21	–	1.5µM	–	–	–
O=C(NC1CCCCCCC1)C1CCN(c2nc3ccccc3o2)CC1	-88.1	?	–	–	–
O=C(Nc1cc2c(cc1Br)OCCO2)c1ccc(=O)[nH]c1	–	·	·	·	·
Cn1cc(CNC(=O)c2cc(-c3ccccc3)nc3ccc(Br)cc23)cn1	–	13µM	?	–	–
CC(C)(C)c1cc(/C=C2\NC(=O)NC2=O)cc(C(C)(C)C)c1O	-82.8	?	–	–	25.4
O=C(CC(SCCO)c1ccc(F)cc1)c1ccco1 (centres undefined)	–	?	–	104.2	52.5
CCOC(=O)C1=C(C)OC(N)=C(C#N)C1c1cc2c(cc1[N+](=O)[O-])OCO2 (centres undefined)	?	–	–	–	–
COc1ccc(-c2csc(N)n2)cc1F	–	–	–	64	39
COc1ccc(OC)c(NCc2cccn2-c2nnc(N3CCC(C)CC3)s2)c1	?	·	·	69	31
COC(=O)c1ccc(COc2ccccc2/C=C(\C#N)C(=O)Nc2c(C)cc(C)cc2C)cc1	-93.4	?	?	–	–
SMILES	HCMV antiviral	Pf growth 48h	Pf growth 96h	Shiga inhibitor	CHX counter
Cn1ncc2c(c(SCc3ccc(Cl)cc3Cl)nn2C)c1=O	–	7.4µM	?	–	–
COc1ccc2ccccc2c1-c1csc(N)n1	–	–	?	–	–
N#Cc1ccc(-c2csc(NC(=O)c3cc(-c4cccs4)nc4ccccc34)n2)cc1	–	?	?	–	–
C/C(=N/OC(=O)C1CC1)c1cc(-c2ccc(Cl)cc2)no1	–	–	–	–	18
CN(CC(=O)N1CCCc2c1c(=O)oc1ccc(O)cc21)Cc1ccccc1	–	9.3µM	?	–	–
COc1ccc(Nc2cc3c(cn2)cc(-c2cccc(C(F)(F)F)c2)n3C)cc1	–	·	·	·	·
O=C(c1ccc(-n2c(SCc3cccc(F)c3)nc3ccccc3c2=O)cc1)N1CCOCC1	-62.9	?	–	–	–
O=C(CSc1nnc(-c2ccco2)n1Cc1ccco1)N1CCOCC1	–	–	?	–	–
CCc1ccc2[nH]c(C(=O)Nc3ccc(Br)c(C)n3)cc2c1	–	–	–	136.6	31.7
O=C(Nc1cccc(Cl)c1)NC1CCN(C2CCCCC2)C1 (centres undefined)	–	?	12µM	·	–
O=C(Nc1ccc(C(=O)OCc2cc(=O)n3c4c(sc3n2)CCCC4)cc1)c1ccccc1	–	·	·	·	·
COc1ccc(CC(=O)Nc2ccc(C(C)=O)cc2)cc1	–	–	–	–	28
CC(=O)N/C(=N\c1nc(C)cc(C)n1)Nc1ccccc1Cl	–	–	–	–	–
O=C(NCCC1=CCCCC1)C1CCN(C(=O)N2CCOc3ccc(Cl)cc32)CC1	–	·	·	·	·
COc1cccc(-n2nnc3c(=O)n(Cc4c(F)cccc4Cl)cnc32)c1	–	–	9.28µM	–	–
